These results are taken from PubChem BioAssay (NCATS).

Structures are written as SMILES. Records with an inconclusive call do not appear. A number with no mark means an inactive call. Active and inactive are the calls of the source. Calls follow the shape of the dose curve; as a rule, active = well fitted cell-killing curve with a large enough effect; inconclusive = small, poorly fitted or top-dose-only effect, or effect the other way; inactive = no such curve, though single readings can be large or run the other way.

The nature of assay [1]: Viability qHTS for spleen associated tyrosine kinase inhibitor (SYKi) naive MV4-11 cells (AID 1963823). Also: nearly all actives have a fitted effect of over 40% in size. The essentials: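 Cells: MV4-11, SYK inhibitor naive, 500 per well. Treatment: library compounds, 72 hr, 37 C, 5% CO2. Read-out: CellTiter-Glo luminescence after 10 min RT.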
On the technique in general: qHTS replaces the single test concentration by a dilution series.

Assay [2] is described as follows: Viability qHTS for spleen associated tyrosine kinase inhibitor (SYKi) drug resistant MV4-11 cells (AID 1963824). Also: nearly all actives have a fitted effect of over 35% in size. Put shortly: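 SYK-inhibitor-resistant MV4-11 AML cells were seeded at 500 per well onto compound and cultured 72 hours (37 °C, 5% CO2). CellTiter-Glo was then added, and after 10 min at room temperature, luminescence gave viability.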
Potency is read from the fitted curve at half-maximal effect.

As to `Cc1cc(-c2cc(O)ccc2Cl)cc2nnc(Nc3ccc(OCCN4CCCC4)cc3)nc12`, the Potency in assay [1] and in assay [2] was 1.84 µM (active) in each case.
On to `C/C=C(\C)C(=O)OCC1OC(OC2OC(CO)C(O)C(O)C2O)C(O)C(O)C1O` (stereo not drawn), for which the Potency result in assay [1] and in assay [2] was “inactive” throughout.
For the compound `C/C=C1\[C@H](OC2OC(COC3OC(CO)C(O)C(O)C3O)C(O)C(O)C2O)OC=C(C(=O)OC)[C@H]1CC(=O)OCCc1ccc(O)cc1` (stereo partly drawn), the Potency result in assay [1] and in assay [2] was “inactive” throughout.
For `OCC(Cc1ccccc1)Nc1nc(Oc2ccc3c(c2)CCC3)nc2c1ncn2Cc1ccc(-c2ccccc2)cc1` (stereo not drawn), the Potency is 18.4 µM (active) in assay [1] and 7.31 µM (active) in assay [2].
For `CC1=CC(=O)[C@]2(O[C@@H]3O[C@@H](C)[C@H](O)[C@@H](O)[C@H]3OC(=O)/C=C/c3ccccc3)C=CO[C@@H](O[C@@H]3O[C@H](CO)[C@@H](O)[C@H](O)[C@H]3O)[C@H]12`, in that order: “inactive” and “inactive”.
For `CCS(=O)c1nc(-c2cccc(OCc3ccccc3)c2)cc(C(F)(F)F)n1` (stereo not drawn), the Potency in assay [1] was 2.91 µM (active); in assay [2] it was 5.8 µM (active).
`CCC(C)C(=O)O[C@H]1[C@@H](O[C@H]2O[C@H](CO)[C@@H](O)[C@H](O)[C@H]2O)O[C@H](CO)[C@@H](O)[C@@H]1O` (stereo partly drawn): the Potency result in assay [1] and in assay [2] was “inactive” throughout.
For `C[C@@H]1CC[C@]2(C(=O)O[C@@H]3O[C@H](CO[C@@H]4O[C@H](CO)[C@@H](O[C@@H]5O[C@@H](C)[C@H](O)[C@@H](O)[C@H]5O)[C@H](O)[C@H]4O)[C@@H](O)[C@H](O)[C@H]3O)CC[C@]3(C)C(=CCC4[C@@]5(C)C[C@@H](O)[C@H](O)[C@@](C)(CO)C5CC[C@]43C)C2[C@H]1C` (stereo partly drawn), in assay [1], the viability (% of control) was 87.5% [at 9.25 µM]. The viability, % of control in assay [2] is 113% [at 9.25 µM].
`CN1CCN(C2Cc3ccccc3Sc3ccc(Cl)cc32)CC1` (stereo not drawn): the Potency in assay [1] and in assay [2] was 3.35 µM (active) throughout.
`COc1c2c(c(C)c3c1C(=O)OC3)OC1(C)CC(O)C3(O)C(C)(C)OC(=O)CCC3(C)C1C2` (stereo not drawn): the Potency entry in assay [1] and in assay [2] was “inactive” each time.
Turning to `Cc1cc(NC(=O)c2cccc(NC(=O)/C=C/CN(C)C)c2)ccc1Nc1nccc(-c2cccnc2)n1`, the Potency in assay [1] was 2.06 µM (active); in assay [2], 2.31 µM (active).
With `COc1cc(-c2ccc(O)cc2)c(OC)c(O)c1C1=CC(=O)OC1CC(=O)O` (stereo not drawn), the Potency result in assay [1] and in assay [2] was “inactive” each time.
Turning to `CN1CCCN(C(=O)c2cccc(-c3ccc(/C=C4\C(=O)Nc5ccc(Cl)cc54)o3)c2)CC1`, the Potency is 0.184 µM (active) in assay [1] and 0.461 µM (active) in assay [2].
In the case of `COc1cc(O)cc(C)c1C(=O)OC1C(CO)OC(n2ccc(=O)[nH]c2=O)C1OC(C)=O` (stereo not drawn), in assay [1], the Potency was 5.63 µM (active). For the same compound, the Potency result in assay [2] was “inactive”.
For `C=C1OC2CC(C(=O)O)C=CC2NC1=O` (stereo not drawn), in that order: “inactive” and 2.91 µM (active).
For `CC(C)CC(=O)NCCn1cc(C(=O)O)c(=O)cc1C(O)c1ccccc1` (stereo not drawn) the same measures were “inactive” and “inactive”.
Consider `CC(C)=CCCC1(C)/C=C/C(OC(=O)C=C(C)C)C(C)(O)/C=C/C(=O)/C(CO)=C\C1` (stereo not drawn), for which the Potency was 1.59 µM (active) in assay [1] and 2.52 µM (active) in assay [2].
Turning to `CC(=O)O[C@@H]1[C@@H](CO)O[C@@](CO)(O[C@H]2O[C@H](COC(=O)/C=C/c3ccccc3)[C@@H](O)[C@H](O)[C@H]2O)[C@H]1O`, the Potency entry in assay [1] and in assay [2] was “inactive” throughout.
With `CC(C)c1nc(N(C)S(C)(=O)=O)nc(-c2ccc(F)cc2)c1/C=C/[C@@H](O)C[C@@H](O)CC(=O)O`, the values for the Potency in assay [1] and in assay [2] were 8.2 µM (active) and 2.91 µM (active), respectively.
As for `COc1ccc(CCO[C@@H]2O[C@H](CO[C@@H]3OC[C@H](O)[C@H](O)[C@H]3O)[C@@H](O)[C@H](O)[C@H]2O)cc1`, the Potency entry in assay [1] and in assay [2] was “inactive” each time.
With `C=C1C(=O)O[C@@H]2C[C@H](C)[C@@H]3CC(=O)[C@H](O)[C@@]3(C)C[C@H]12`, the Potency in assay [1] was 9.2 µM (active); in assay [2] it was 11.6 µM (active).
On to `C[C@@H]1O[C@@H](O[C@@H]2[C@@H](O)[C@H](O[C@H]3[C@H](O[C@H]4CC[C@@]5(C)C(CC[C@]6(C)C5CC=C5[C@@H]7CC(C)(C)CC[C@]7(C(=O)O[C@@H]7O[C@H](CO)[C@@H](O)[C@H](O)[C@H]7O)CC[C@]56C)C4(C)C)O[C@H](C(=O)O)[C@@H](O)[C@@H]3O)OC[C@H]2O)[C@H](O)[C@H](O)[C@H]1O` (stereo partly drawn), for which, in assay [1], the viability (% of control) was 62.1% [at 9.25 µM]. Further, the viability, % of control in assay [2] was 87.3% [at 9.25 µM].
For `C=CC(C)(O)CC/C=C(\C)COC1O[C@H](CO)[C@@H](O)[C@H](O)[C@H]1O` (stereo partly drawn), the Potency result in assay [1] and in assay [2] was “inactive” in each case.
As to `O=C(O)/C=C/c1ccc2occc2c1O[C@@H]1O[C@H](CO)[C@@H](O)[C@H](O)[C@H]1O`, the Potency result in assay [1] and in assay [2] was “inactive” in each case.
On to `NC(=O)[C@H](O[C@@H]1O[C@H](CO)[C@@H](O)[C@H](O)[C@H]1O)c1ccccc1`, for which the Potency entry in assay [1] and in assay [2] was “inactive” in each case.
On to `CC1C(O)C(O)C2C(C(=O)OCCc3ccc(O)cc3)=COC(O[C@@H]3O[C@H](CO)[C@@H](O)[C@H](O)[C@H]3O)C12` (stereo partly drawn), for which the Potency result in assay [1] and in assay [2] was “inactive” each time.
Turning to `C[C@@H]1C(=O)O[C@H](C)[C@H]1C[C@@H](O)[C@](C)(O)[C@H]1CC[C@@]2(O)C3=CC(=O)[C@@H]4C[C@@H](O)[C@@H](O)C[C@]4(C)C3CC[C@]12C` (stereo partly drawn), the Potency result in assay [1] and in assay [2] was “inactive” throughout.
As for `Cc1ccc(C)c(NS(=O)(=O)c2cc(C(=O)Nc3ccccc3-c3ccccc3)ccc2C)c1`, the Potency in assay [1] was 23.1 µM (active); in assay [2], 16.4 µM (active).
In the case of `C[C@@H]1C[C@@H](O)[C@@]23CO[C@]2(CO)C[C@@H](O)CC3[C@@]12CC(c1ccoc1)OC2=O` (stereo partly drawn), the Potency entry in assay [1] and in assay [2] was “inactive” throughout.
Take `COc1c(OC2OC(CO)C(O)C(O)C2O)ccc(O)c1C(=O)OCc1ccccc1O[C@@H]1O[C@H](CO)[C@@H](O)[C@H](O)[C@H]1O` (stereo partly drawn): the Potency result in assay [1] and in assay [2] was “inactive” each time.
As to `COc1cc(/C=C/C(=O)O[C@@H]2C[C@@](O)(C(=O)O)C[C@@H](O)[C@@H]2O)ccc1O`, the Potency entry in assay [1] and in assay [2] was “inactive” in each case.
As for `COc1ccc(OC2OC(CO[C@@H]3O[C@@H](C)[C@H](O)[C@@H](O)[C@H]3O)C(O)C(O)C2O)cc1OC` (stereo partly drawn), the Potency result in assay [1] and in assay [2] was “inactive” in each case.
On to `Cc1ccc(C)c(S(=O)(=O)n2cnc3ccccc32)c1`, for which the Potency result in assay [1] and in assay [2] was “inactive” in each case.
Take `CNc1cc2c(Nc3cccc(Br)c3)ncnc2cn1`: the Potency in assay [1] is 18.4 µM (active); in assay [2], 23.1 µM (active).
Regarding `CCCc1cc(C(=O)N[C@H](Cc2ccc(-c3cccc(OC(F)(F)F)c3)nc2)C(=O)N[C@@H]2CCNC2)sc1C`, the Potency in assay [1] is 6.61 µM (active); in assay [2], 7.42 µM (active).
For `CCOC(=O)c1c(C)nn(-c2cccc([N+](=O)[O-])c2)c1C` the same measures were “inactive” and “inactive”.
For `COC(=O)C1(O)C(OC(C)=O)CCC2C3(CC(c4ccoc4)OC3=O)C(C)=CCC21C(=O)OC` (stereo not drawn), the Potency result in assay [1] and in assay [2] was “inactive” each time.
As to `CCN(CC)CCN(Cc1ccc(-c2ccc(C(F)(F)F)cc2)cc1)C(=O)Cn1c(SCc2ccc(F)cc2)nc(=O)c2c1CCC2`, the Potency is 2.91 µM (active) in assay [1] and 3.26 µM (active) in assay [2].
On to `N=c1nc2n(cc1F)C1OC(CO)C(O)C1O2` (stereo not drawn), for which the Potency in assay [1] is 1.64 µM (active); in assay [2], 2.59 µM (active).
Consider `COCc1c(Cl)ccc2c1CC[C@H]2c1ncc[nH]1`, for which the Potency entry in assay [1] and in assay [2] was “inactive” throughout.
As to `COc1cc(O)c2c(c1)C1OC1C[C@H](O)[C@H](O)C(=O)/C=C\C[C@H](C)OC2=O` (stereo partly drawn), the Potency is 3.26 µM (active) in assay [1] and 4.61 µM (active) in assay [2].
In the case of `C[C@@H](O)[C@H](N)C(=O)N1CCC[C@H]1C(=O)N1CCC[C@H]1C(=O)N[C@H](C(N)=O)[C@@H](C)O`, in assay [1], the viability (% of control) is 90.2% [at 9.25 µM]. The viability, % of control in assay [2] is 81.3% [at 9.25 µM].
With `Cc1oc2nc3c(c(NC(=O)CN4CCCC4=O)c2c1C)CCCC3`, the Potency entry in assay [1] and in assay [2] was “inactive” throughout.
For `C=C(C)C(=O)O[C@H]1[C@H]2C(=C)C(=O)O[C@@H]2C[C@@H](C)[C@@H]2O[C@@H]2C(=O)[C@](C)(O)[C@@H]1OC(C)=O`, the results for the Potency in assay [1] and in assay [2] were 2 µM (active) and 1.59 µM (active), respectively.
